Where a name gives a salt, the structure may show the parent alone.

The test system of the test is Danio rerio larvae (5 dpf). As to the kind of experiment: activity during first hour (no stimuli), difference vs DMSO (percentage points (treated minus DMSO)); higher = more of the behaviour than the DMSO vehicle control. As to conditions: 10 µM; exposure time: 3 h pre-incubation + 3 h imaging. How it is done:
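5-dpf wild-type zebrafish larvae were imaged in 96-well plates. They were treated with 190 Tocris FDA-approved drugs at 10 µM (1 µl/ml DMSO) for 3 h before and 3 h during imaging at 28.5 °C, 48 larvae per drug. Automated image analysis gave % time moving and optomotor responses. Values are drug group mean minus DMSO vehicle mean (n=844), in percentage points, for 10 behaviours.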
Regarding `CN(C)CCC[C@@]1(c2ccc(F)cc2)OCc2cc(C#N)ccc21` [Escitalopram oxalate], the “activity during first hour” value was -24.4.

As to `COc1c(C)c2c(c(O)c1C/C=C(\C)CCC(=O)O)C(=O)OC2` [Mycophenolic acid], the “activity during first hour” value was 2.64.

With `COCCc1ccc(OCC(O)CNC(C)C)cc1` (stereo not given) [Metoprolol tartrate], the “activity during first hour” value came to 5.56.

`CCCCc1nc(Cl)c(CO)n1Cc1ccc(-c2ccccc2-c2nnn[nH]2)cc1` [Losartan potassium]: the “activity during first hour” value was 13.

For the molecule `Nc1nc(NC2CC2)c2ncn([C@H]3C=C[C@@H](CO)C3)c2n1` [Abacavir hemisulfate], the “activity during first hour” value is 8.55.

In the case of `O=C(c1ccc(OCCN2CCCCC2)cc1)c1c(-c2ccc(O)cc2)sc2cc(O)ccc12` [Raloxifene hydrochloride], the “activity during first hour” value was -5.98.

Turning to `COc1ccc(C[C@@H](C)NC[C@H](O)c2ccc(O)c(NC=O)c2)cc1` [Arformoterol tartrate], the “activity during first hour” value was 45.9.

Turning to `CN1CC[C@@H](NC(=O)Nc2ccc(C#N)cc2)C[C@@H]1c1nc2ccccc2[nH]1`, the “activity during first hour” value is -8.92.

Take `CNC(=O)c1cc(Oc2ccc(NC(=O)Nc3ccc(Cl)c(C(F)(F)F)c3)cc2)ccn1` [Sorafenib]: the “activity during first hour” value was found to be 3.08.

On to `Cc1ccccc1C(=O)Nc1ccc(C(=O)N2CCCC(O)c3cc(Cl)ccc32)c(C)c1` (stereo not given) [Tolvaptan], for which the “activity during first hour” value amounted to 1.26.

As to `NS(=O)(=O)c1cc2c(cc1Cl)NC(C1CC3C=CC1C3)NS2(=O)=O` (stereo not given) [Cyclothiazide], the “activity during first hour” value amounted to 0.422.

Take `CN1CCN2c3ncccc3Cc3ccccc3C2C1` (stereo not given) [Mirtazapine]: the “activity during first hour” value amounted to 11.7.

For the molecule `CCCc1nc(C(C)(C)O)c(C(=O)O)n1Cc1ccc(-c2ccccc2-c2nnn[nH]2)cc1` [Olmesartan], the “activity during first hour” value is 12.1.

In the case of `O=C(O)CCCc1ccccc1` [Sodium 4-Phenylbutyrate], the “activity during first hour” value turned out to be 3.48.

Consider `CCCCC1=NC2(CCCC2)C(=O)N1Cc1ccc(-c2ccccc2-c2nnn[nH]2)cc1` [Irbesartan], for which the “activity during first hour” value was 3.29.

With `COc1c(C)c2c(c(O)c1C/C=C(\C)CCC(=O)OCCN1CCOCC1)C(=O)OC2` [Mycophenolate mofetil], the “activity during first hour” value was -1.93.

As to `CCOC(=O)C1=C(COCCN)NC(C)=C(C(=O)OC)C1c1ccccc1Cl` (stereo not given) [Amlodipine besylate], the “activity during first hour” value is 2.38.

Turning to `N[C@@H]1[C@H]2CN(c3nc4c(cc3F)c(=O)c(C(=O)O)cn4-c3ccc(F)cc3F)C[C@@H]12` [Trovafloxacin mesylate], the “activity during first hour” value is 5.81.

`CC(C)OC(=O)C(C)(C)Oc1ccc(C(=O)c2ccc(Cl)cc2)cc1` [Fenofibrate]: the “activity during first hour” value stood at 6.44.

With `Cc1ccc(N(CC2=NCCN2)c2cccc(O)c2)cc1` [Phentolamine Mesylate], the “activity during first hour” value was found to be 9.58.

As for `CCN(Cc1ccncc1)C(=O)C(CO)c1ccccc1` (stereo not given) [Tropicamide], the “activity during first hour” value is -5.17.

On to `CCC(C)(C)C(=O)O[C@H]1C[C@@H](C)C=C2C=C[C@H](C)[C@H](CC[C@@H]3C[C@@H](O)CC(=O)O3)[C@H]21` [Simvastatin], for which the “activity during first hour” value worked out at 7.12.

For the molecule `CCCCCCCN(CC)CCCC(O)c1ccc(NS(C)(=O)=O)cc1` (stereo not given) [Ibutilide hemifumarate], the “activity during first hour” value was -4.99.

`CCCCC(=O)N(Cc1ccc(-c2ccccc2-c2nnn[nH]2)cc1)[C@H](C(=O)O)C(C)C` [Valsartan]: the “activity during first hour” value turned out to be 4.88.

As to `CCOC(=O)[C@H](CCc1ccccc1)N[C@H]1CCc2ccccc2N(CC(=O)O)C1=O` [Benazepril hydrochloride], the “activity during first hour” value was found to be 1.65.

As for `C=C1[C@H](CO)[C@@H](O)C[C@@H]1n1cnc2c(=O)[nH]c(N)nc21` [Entecavir], the “activity during first hour” value was -1.96.

With `COc1cc2nccc(Oc3ccc(NC(=O)C4(C(=O)Nc5ccc(F)cc5)CC4)cc3)c2cc1OC`, the “activity during first hour” value stood at 20.

For `CC(=O)Oc1ccccc1C(=O)O` [Aspirin], the “activity during first hour” value is -0.0609.

In the case of `Cc1cc(C2CCCCC2)n(O)c(=O)c1` [Ciclopirox], the “activity during first hour” value is 2.44.

As to `O=C(O[C@@H]1C[C@@H]2C[C@H]3C[C@H](C1)N2CC3=O)c1c[nH]c2ccccc12` [Dolasetron mesylate], the “activity during first hour” value was -1.16.

In the case of `NC(=O)c1ncn([C@@H]2O[C@H](CO)[C@@H](O)[C@H]2O)n1` [Ribavirin], the “activity during first hour” value was 1.58.

`Cc1ccc(-c2cc(C(F)(F)F)nn2-c2ccc(S(N)(=O)=O)cc2)cc1` [Celecoxib]: the “activity during first hour” value is -5.35.

For the molecule `COc1ccccc1OCC(O)CN1CCN(CC(=O)Nc2c(C)cccc2C)CC1` (stereo not given) [Ranolazine dihydrochloride], the “activity during first hour” value was found to be 10.4.

`Cc1cccc(C)c1OCC(C)N` (stereo not given) [Mexiletine hydrochloride]: the “activity during first hour” value is 4.51.

`O=C1CCc2ccc(OCCCCN3CCN(c4cccc(Cl)c4Cl)CC3)cc2N1` [Aripiprazole]: the “activity during first hour” value is 8.28.

Turning to `CC(C)[C@H]1CC[C@H](C(=O)N[C@H](Cc2ccccc2)C(=O)O)CC1` [Nateglinide], the “activity during first hour” value is 4.52.

In the case of `CCCN(CCc1cccs1)[C@H]1CCc2c(O)cccc2C1` [Rotigotine hydrochloride], the “activity during first hour” value is -26.8.

As for `COc1cccc2c1C(=O)c1c(O)c3c(c(O)c1C2=O)C[C@@](O)(C(=O)CO)C[C@@H]3O[C@H]1C[C@H](N)[C@H](O)[C@H](C)O1` [Doxorubicin hydrochloride], the “activity during first hour” value was -5.82.

Regarding `Brc1c(NC2=NCCN2)ccc2nccnc12`, the “activity during first hour” value is -17.

As for `CCCc1nc2c(C)cc(-c3nc4ccccc4n3C)cc2n1Cc1ccc(-c2ccccc2C(=O)O)cc1` [Telmisartan], the “activity during first hour” value is -6.28.

These data come from the supplement of paper PMC9023506.
